“And” between values parts separate entries of the source, which are not always exact repeats. Identical values can stand only once. Hit rate of the full screen: of about 5,500 compounds, about 2,000 (36%) were called active. Roughly 18% stayed inconclusive and do not appear here. Rule as the data show it: active = normalized growth mostly below about 0.91 (no sharp cut-off); inconclusive = no clear call, values can overlap the other calls; inactive = mostly above about 0.92. Some of the results follow.
Assay: chemical genetic growth profiling, strain panel (AID 1159580);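 also: tested at 20 µM; growth read once vehicle control cultures reached saturation at 30 °C; 1 = growth at the plate median or of vehicle wells; lower values mean less growth of the strain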
Settings: growth OD

Measured: normalized growth

CC1(C)NC(=O)N(c2ccc([N+](=O)[O-])c(C(F)(F)F)c2)C1=O
inactive: S. cerevisiae deletion strains, locus YJR075W, strain HOC1, stronger effect = lower value 1.01 | S. cerevisiae deletion strains, locus YKL009W, strain mrt4, stronger effect = lower value 0.969 | S. cerevisiae deletion strains, locus YKL068W, stronger effect = lower value 0.992 | S. cerevisiae deletion strains, locus YKL085W, strain MDH1 (second series), stronger effect = lower value 0.988 | S. cerevisiae deletion strains, locus YKL085W, strain MDH1, stronger effect = lower value 0.988 | S. cerevisiae deletion strains, locus YKL160W, strain elf1, stronger effect = lower value 0.988 | S. cerevisiae deletion strains, locus YKL190W, strain CNB1, stronger effect = lower value 1.01 | S. cerevisiae deletion strains, locus YKR001C, strain vps1, stronger effect = lower value 0.975 | S. cerevisiae deletion strains, locus YKR026C, strain gcn3, stronger effect = lower value 0.984 | S. cerevisiae deletion strains, locus YKR091W, strain srl3, stronger effect = lower value 0.989 | S. cerevisiae deletion strains, locus YLL001W, strain dnm1, stronger effect = lower value 0.986 | S. cerevisiae deletion strains, locus YLL026W, stronger effect = lower value 0.98 | S. cerevisiae deletion strains, locus YLL041C, strain sdh2, stronger effect = lower value 0.988 | S. cerevisiae deletion strains, locus YLR027C, strain aat2, stronger effect = lower value 0.986 | S. cerevisiae deletion strains, locus YLR039C, strain RIC1, stronger effect = lower value 0.984 | S. cerevisiae deletion strains, locus YLR058C, strain SHM2, stronger effect = lower value 1.02 | S. cerevisiae deletion strains, locus YLR102C, strain apc9, stronger effect = lower value 0.965 | S. cerevisiae deletion strains, locus YLR113W, strain HOG1, stronger effect = lower value 1.03 | S. cerevisiae deletion strains, locus YLR221C, strain rsa3, stronger effect = lower value 0.98 | S. cerevisiae deletion strains, locus YLR258W, strain gsy2, stronger effect = lower value 0.984 | S. cerevisiae deletion strains, locus YLR262C, strain YPT6 (second series), stronger effect = lower value 0.94 | S. cerevisiae deletion strains, locus YLR262C, strain YPT6, stronger effect = lower value 0.988 | S. cerevisiae deletion strains, locus YLR268W, strain sec22, stronger effect = lower value 0.974 | S. cerevisiae deletion strains, locus YLR320W, strain mms22, stronger effect = lower value 0.995 | S. cerevisiae deletion strains, locus YLR330W, strain CHS5, stronger effect = lower value 1.01 | S. cerevisiae deletion strains, locus YLR342W, strain FKS1 (second series), stronger effect = lower value 1.03 | S. cerevisiae deletion strains, locus YLR342W, strain FKS1, stronger effect = lower value 0.983 | S. cerevisiae deletion strains, locus YLR357W, strain rsc2, stronger effect = lower value 0.98 | S. cerevisiae deletion strains, locus YLR370C, strain arc18, stronger effect = lower value 0.971 | S. cerevisiae deletion strains, locus YLR371W, strain rom2, stronger effect = lower value 0.98 | S. cerevisiae deletion strains, locus YLR384C, strain iki3, stronger effect = lower value 0.989 | S. cerevisiae deletion strains, locus YLR418C, strain cdc73, stronger effect = lower value 0.942 | S. cerevisiae deletion strains, locus YML016C, strain PPZ1, stronger effect = lower value 1.02 | S. cerevisiae deletion strains, locus YML032C, strain rad52, stronger effect = lower value 0.986 | S. cerevisiae deletion strains, locus YML120C, strain ndi1, stronger effect = lower value 0.991 | S. cerevisiae deletion strains, locus YML124C, strain tub3, stronger effect = lower value 0.981 | S. cerevisiae deletion strains, locus YMR058W, strain fet3, stronger effect = lower value 0.987 | S. cerevisiae deletion strains, locus YMR078C, strain ctf18, stronger effect = lower value 0.988 | S. cerevisiae deletion strains, locus YMR125W, strain sto1, stronger effect = lower value 0.972 | S. cerevisiae deletion strains, locus YMR129W, stronger effect = lower value 0.986 | S. cerevisiae deletion strains, locus YMR205C, strain PFK2, stronger effect = lower value 0.972 | S. cerevisiae deletion strains, locus YMR223W, strain ubp8, stronger effect = lower value 0.983 | S. cerevisiae deletion strains, locus YMR231W, strain pep5, stronger effect = lower value 0.981 | S. cerevisiae deletion strains, locus YMR263W, strain SAP30, stronger effect = lower value 1 | S. cerevisiae deletion strains, locus YMR307W, strain GAS1, stronger effect = lower value 1.01 and 0.988 | S. cerevisiae deletion strains, locus YNL067W, strain RPL9B, stronger effect = lower value 0.987 | S. cerevisiae deletion strains, locus YNL071W, strain lat1, stronger effect = lower value 0.996 | S. cerevisiae deletion strains, locus YNL128W, strain TEP1, stronger effect = lower value 1 | S. cerevisiae deletion strains, locus YNL153C, strain GIM3, stronger effect = lower value 1.01 | S. cerevisiae deletion strains, locus YNL175C, strain NOP13, stronger effect = lower value 0.979 | S. cerevisiae deletion strains, locus YNL183C, strain NPR1, stronger effect = lower value 0.946 | S. cerevisiae deletion strains, locus YNL197C, strain WHI3, stronger effect = lower value 0.968 | S. cerevisiae deletion strains, locus YNL209W, strain ssb2, stronger effect = lower value 0.988 | S. cerevisiae deletion strains, locus YNL224C, strain SQS1, stronger effect = lower value 0.991 | S. cerevisiae deletion strains, locus YNL233W, strain BNI4, stronger effect = lower value 1.01 | S. cerevisiae deletion strains, locus YNL248C, strain rpa49, stronger effect = lower value 0.98 | S. cerevisiae deletion strains, locus YNL250W, strain rad50, stronger effect = lower value 0.987 | S. cerevisiae deletion strains, locus YNL271C, strain bni1, stronger effect = lower value 0.966 | S. cerevisiae deletion strains, locus YNL298W, strain CLA4, stronger effect = lower value 0.975 | S. cerevisiae deletion strains, locus YNL307C, strain MCK1, stronger effect = lower value 0.98 | S. cerevisiae deletion strains, locus YNL322C, strain KRE1 (second series), stronger effect = lower value 0.991 | S. cerevisiae deletion strains, locus YNL322C, strain KRE1, stronger effect = lower value 1.01 and 0.995 | S. cerevisiae deletion strains, locus YNR049C, strain mso1, stronger effect = lower value 0.984 | S. cerevisiae deletion strains, locus YNR052C, strain pop2, stronger effect = lower value 0.977 | S. cerevisiae deletion strains, locus YOL006C, strain TOP1, stronger effect = lower value 0.959 | S. cerevisiae deletion strains, locus YOL012C, strain htz1 0.756 | S. cerevisiae deletion strains, locus YOL147C, strain pex11, stronger effect = lower value 0.976 | S. cerevisiae deletion strains, locus YOR001W, strain rrp6, stronger effect = lower value 0.989 | S. cerevisiae deletion strains, locus YOR061W, strain CKA2, stronger effect = lower value 1.01 | S. cerevisiae deletion strains, locus YOR069W, strain VPS5, stronger effect = lower value 1.01 | S. cerevisiae deletion strains, locus YOR070C, strain gyp1, stronger effect = lower value 0.987 | S. cerevisiae deletion strains, locus YOR080W, strain dia2, stronger effect = lower value 0.987 | S. cerevisiae deletion strains, locus YOR083W, strain WHI5 (second series), stronger effect = lower value 0.979 | S. cerevisiae deletion strains, locus YOR083W, strain WHI5, stronger effect = lower value 0.99 | S. cerevisiae deletion strains, locus YOR106W, strain vam3, stronger effect = lower value 0.981 | S. cerevisiae deletion strains, locus YOR136W, strain idh2, stronger effect = lower value 0.977 | S. cerevisiae deletion strains, locus YOR144C, strain elg1, stronger effect = lower value 0.976 | S. cerevisiae deletion strains, locus YOR184W, strain ser1, stronger effect = lower value 0.975 | S. cerevisiae deletion strains, locus YOR231W, strain MKK1, stronger effect = lower value 1.01 | S. cerevisiae deletion strains, locus YOR265W, strain rbl2, stronger effect = lower value 0.987 | S. cerevisiae deletion strains, locus YOR270C, strain vph1, stronger effect = lower value 0.974 | S. cerevisiae deletion strains, locus YOR290C, strain snf2, stronger effect = lower value 0.996 | S. cerevisiae deletion strains, locus YOR316C, strain cot1, stronger effect = lower value 0.99 | S. cerevisiae deletion strains, locus YPL051W, strain arl3, stronger effect = lower value 0.985 | S. cerevisiae deletion strains, locus YPL055C, strain LGE1, stronger effect = lower value 1.01 and 0.996 | S. cerevisiae deletion strains, locus YPL078C, strain atp4, stronger effect = lower value 0.978 | S. cerevisiae deletion strains, locus YPL106C, strain sse1, stronger effect = lower value 0.962 | S. cerevisiae deletion strains, locus YPL240C, strain hsp82, stronger effect = lower value 0.987 | S. cerevisiae deletion strains, locus YPL241C, strain CIN2, stronger effect = lower value 1.01 and 0.997 | S. cerevisiae deletion strains, locus YPL256C, strain CLN2, stronger effect = lower value 0.996 | S. cerevisiae deletion strains, locus YPR119W, strain clb2, stronger effect = lower value 0.969 | S. cerevisiae deletion strains, locus YPR141C, strain kar3, stronger effect = lower value 0.99 | S. cerevisiae deletion strains, locus YPR163C, strain tif3, stronger effect = lower value 0.979 | S. cerevisiae deletion strains, locus YPR167C, strain met16, stronger effect = lower value 0.975 | S. cerevisiae deletion strains, strain wtn01, stronger effect = lower value 0.969 | S. cerevisiae strains, strain wild type, stronger effect = lower value 1
